This is part of a sample that, as a whole, favours compounds with a hit. Of some 79,000 tested, about 15% had one in any assay. Rule as the data show it: active = growth inhibition above about 70%; inactive = the rest.
How the values were obtained:
[1] = NCI Yeast Anticancer Drug Screen. Data for the rad50 strain (AID 155);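 also: 0% = growth of vehicle-only cultures of the same strain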; settings: S. cerevisiae rad50 strain growth inhibition; at 50.0 µM; stronger effect = higher value
In short: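 Relative growth inhibition (compound vs vehicle) was measured in yeast with a defined repair-gene alteration.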

[2] = NCI Yeast Anticancer Drug Screen. Data for the mec2-1 strain (AID 157); settings: S. cerevisiae mec2-1 strain, at 50.0 µM, stronger effect = higher value
In short: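 Mutant yeast (mec2-1) grown with compound; growth inhibition relative to vehicle control reported.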

[3] = NCI Yeast Anticancer Drug Screen. Data for the sgs1 mgt1 strain (AID 161);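 also: 0% = growth of cultures given vehicle only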; settings: S. cerevisiae sgs1 mgt1 strain, at 50.0 µM, stronger effect = higher value
In short: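 Compounds are added to genetically altered yeast, and growth is compared with cultures given vehicle alone to give percent inhibition.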

[4] = NCI Yeast Anticancer Drug Screen. Data for the cln2 rad14 strain (AID 165);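 also: 0% = growth equal to vehicle treated cultures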; settings: S. cerevisiae cln2 rad14 strain, at 50.0 µM, stronger effect = higher value
In short: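 Readout is yeast growth inhibition versus vehicle-treated controls, using a strain with cln2 and rad14 alterations exposed to compound.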

[5] = NCI Yeast Anticancer Drug Screen. Data for the bub3 strain (AID 167); settings: S. cerevisiae bub3 mutant strain, at 50.0 µM, stronger effect = higher value
In short: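 Screening used yeast with an engineered genetic alteration affecting cell cycle control. Compound-exposed cultures were compared with vehicle cultures, and reduced growth was taken as inhibition.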

[6] = NCI Yeast Anticancer Drug Screen. Data for the mlh1 rad18 strain (AID 175); settings: S. cerevisiae mlh1 rad18 strain growth inhibition; at 50.0 µM; stronger effect = higher value
In short: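 Genetically defined yeast (DNA repair-deficient) exposed to compounds; growth inhibition determined relative to vehicle.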

Measured: growth inhibition

Cc1ccc(C)c(OC(=O)NC2CCCCC2)c1
inactive: [1] -4.9% | [2] -15.1% | [3] -15.1% | [4] -57.6% | [5] 0% | [6] -19.9%

O=C(N=C1[Se]C(=Nc2ccccc2)C(=Nc2ccccc2)N1c1ccccc1)c1ccccc1
inactive: [1] 9.45% | [2] 5.1% | [3] 6.55% | [4] 20.6% | [5] 2.75% | [6] 3.25%

Clc1nc(N2CCOCC2)c2[nH]cnc2n1
inactive: [1] -5.9% | [2] 5.7% | [3] 3.9% | [4] -6.1% | [5] 8.8% | [6] 6.25%

Fc1cc(F)c2c(c1)Nc1cc(F)cc(F)c1S2
inactive: [1] 27.5% | [2] 21.6% | [3] 4.75% | [4] -13.6% | [5] 22.9% | [6] 12.7%

Cc1ccc(N2P(N(C)C)N(c3ccc(C)cc3)P2(=O)N(C)C)cc1 (stereo not given)
inactive: [1] 12.4% | [2] 22.4% | [3] 9.45% | [4] -5.6% | [5] 3.6% | [6] 6.4%

O=NNc1ccc(-c2ccc(NN=O)cc2)cc1
inactive: [1] 19.4% | [2] 0.75% | [3] 10.8% | [4] 10.2% | [5] -10.1% | [6] 8.95%

Cc1cccc(C(=O)O)c1-c1c(C)cccc1C(=O)O
inactive: [1] 13.3% | [2] -5.95% | [3] -6.8% | [4] 3.05% | [5] 0.8% | [6] 12.9%

O=C1c2ccccc2Cc2ccc(O)cc21
inactive: [1] 47.1% | [2] 21.3% | [3] 11.1% | [4] 10.3% | [5] 11.8% | [6] 10.8%

C=CC1C(C(=O)Nc2ccccc2)CN1C (stereo not given)
inactive: [1] 7.1% | [2] 14.4% | [3] -4.15% | [4] 18.3% | [5] 10.9% | [6] -3.4%

CCCCCCCC(=O)OCC(=O)c1ccc(-c2ccccc2)cc1
inactive: [1] -24.8% | [2] -1.6% | [3] 2.85% | [4] -28.6% | [5] 11.5% | [6] 3.1%

CC1(n2[nH]c(=O)n(-c3ccccc3)c2=O)Cn2c(=O)n(-c3ccccc3)c(=O)n2-c2ccccc21 (stereo not given)
inactive: [1] -49.2% | [2] -0.3% | [3] -1% | [4] 18.7% | [5] -5.2% | [6] 9.1%

O=C(CCn1[nH]c(=O)c(Cl)c(Cl)c1=O)NNC(=O)C[n+]1ccccc1
inactive: [1] -4.2% | [2] -8.9% | [3] -28.3% | [4] 34.2% | [5] -7.05% | [6] -25.1%

COc1ccc(C(CCl)(CCl)c2ccc(OC)c(C)c2)cc1C
inactive: [1] -23.3% | [2] -74.1% | [3] -30.2% | [4] -4.05% | [5] 5.3% | [6] -20.4%

Cn1nnnc1CC(=O)O
inactive: [1] 1.3% | [2] -12.9% | [3] 1.15% | [4] -22.8% | [5] -2.05% | [6] -12.5%

O=C(O)CCCCCCCCCCOc1ccc(Cl)cc1
inactive: [1] 24.2% | [2] -7.9% | [3] 10.1% | [4] -3.45% | [5] 11% | [6] -33.6%

CC(C)C1OC2(CCCCC2)OCC1(C)C (stereo not given)
inactive: [1] 23.2% | [2] 14.8% | [3] 8.25% | [4] -8.35% | [5] 21.1% | [6] 23.4%

CC(=O)/C=C(\c1ccccc1)c1c(O)c2ccccc2oc1=O
inactive: [1] -2% | [2] 9.15% | [3] 4.45% | [4] 7.2% | [5] 3.85% | [6] 6.15%

O=[N+]([O-])c1cccc(-c2cc3ccccn3c2)c1
inactive: [1] 28.9% | [2] 7% | [3] 13.8% | [4] 5.6% | [5] -1.95% | [6] 6.85%

CC(=O)OCC1OC(SC2=NC(=O)CS2)C(OC(C)=O)C(OC(C)=O)C1OC(C)=O (stereo not given)
inactive: [1] 3.3% | [2] -1.8% | [3] 1.45% | [4] -6.6% | [5] -8.85% | [6] 17.4%

Cc1ccc(S(=O)(=O)n2oc(N)c(Cc3ccccc3)c2=O)cc1
inactive: [1] -25.4% | [2] -0.15% | [3] 7.8% | [4] -23.5% | [5] 19.2% | [6] -2.55%
